# High-throughput results deposited in PubChem BioAssay by National Center for Advancing Translational Sciences (NCATS).
# Luc counter – blocks Kinase-Glo luciferase, a counter-screen artifact. Q27757. Kinase-Glo luciferase, ATP luminescence, 8 min. Potency, µM (highest dose often 38.3 µM), inactives show at the top dose activity change, negative = inhibition, usual class: inhibitors. 0.28% of 200,000 active. AID 1379; further: on the % scale 0 is the no-effect control and ±100 the full control effect; nearly all actives have a fitted effect of over 60% in size
#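 Recombinant Kinase-Glo luciferase, 10 uM ATP (linear range), luciferin; imidazole pH 7.2 / KCl / MgCl2 / Tween / BSA buffer; 8 min RT; luminescence.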
# SMN2 splice up – SMN2 splice variant enhancement; 2.8% of 210,000 active; HEK293 SMN2-luciferase splicing reporter, luminescence, 30-36 h; Potency, µM (series often up to 46.1 µM), without a hit: at the top dose activity change, positive = activation, most hits filed as activators; further: % of control where 0% means no effect; nearly all actives have a fitted effect of over 55% in size
#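 qHTS luciferase splicing reporter: luminescence rises when SMN2 exon 7 is included in transfected HEK293 cells. Compound exposure lasted 30-36 h at 37C, with 4.5 mM final sodium butyrate as control, followed by a ONE-Glo read.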
# Rab9 promoter act – activators of Rab9 promoter; Huh7 Rab9 promoter-luciferase reporter, luminescence, 24 h; Potency, µM (top dose mostly 9.22 µM), for inactives: at the top dose activation, negative = inhibition, hits mostly activators; 2.8% of 320,000 active; further: % of control where 0% means no effect; nearly all actives have a fitted effect of over 60% in size
#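 Steps: seed 1500 Huh7 Rab9-luc cells per well, rest 2 h at 37 °C; add compound in DMSO; incubate 24 h; add luciferase reagent, 10 min ambient; read luminescence.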
# ELG1 genotox – inducers of genotoxicity in HEK293T ELG1-luciferase cells | HEK293T ELG1-luciferase reporter, luminescence, 16 h | Potency, µM (top dose mostly 46 µM), inactives show at the top dose activity change, positive = activation, usual class: activators | 1.3% of 330,000 active | AID 504466; further: % of control where 0% means no effect; nearly all actives have a fitted effect of over 60% in size
#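 HEK293T cells expressing luciferase-tagged ELG1 were treated with compound or DMSO for 16 hr at 37°C. Luciferase activity was then read after 30 min with ONE-Glo at room temperature; rising signal flags genetic stress.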
# NPC1 prom act – activates the NPC1 promoter | Huh7 NPC1 promoter luciferase reporter, 24 h | Potency, µM (top dose mostly 9.22 µM), inactives show top-dose activation, most hits filed as activators | 2.4% of 320,000 active | AID 485313; further: % of control where 0% means no effect; nearly all actives have a fitted effect of over 60% in size
#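 Stably transfected Huh7 (NPC1 promoter→luciferase), 1500 cells/well in Opti-MEM + 10% FBS, 2 h settle, then compound 24 h at 37 °C. Luminescence after 10 min with Amplite reagent.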
# FLuc modulator – counter-screen for miR-21 project: firefly luciferase inhibitors or activators; P08659; purified FLuc, Km substrates, luminescence inhibition; Potency, µM (doses to about 57.5 µM), for the others: at the highest dose activity change, negative = inhibition, usual class: inhibitors; 6.9% of 360,000 active; AID 588342;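 further: plate controls were vehicle for no effect and reference inhibitor for full effect; nearly all actives have a fitted effect of over 55% in size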
# Target sequence (P08659 whole entry, looked up): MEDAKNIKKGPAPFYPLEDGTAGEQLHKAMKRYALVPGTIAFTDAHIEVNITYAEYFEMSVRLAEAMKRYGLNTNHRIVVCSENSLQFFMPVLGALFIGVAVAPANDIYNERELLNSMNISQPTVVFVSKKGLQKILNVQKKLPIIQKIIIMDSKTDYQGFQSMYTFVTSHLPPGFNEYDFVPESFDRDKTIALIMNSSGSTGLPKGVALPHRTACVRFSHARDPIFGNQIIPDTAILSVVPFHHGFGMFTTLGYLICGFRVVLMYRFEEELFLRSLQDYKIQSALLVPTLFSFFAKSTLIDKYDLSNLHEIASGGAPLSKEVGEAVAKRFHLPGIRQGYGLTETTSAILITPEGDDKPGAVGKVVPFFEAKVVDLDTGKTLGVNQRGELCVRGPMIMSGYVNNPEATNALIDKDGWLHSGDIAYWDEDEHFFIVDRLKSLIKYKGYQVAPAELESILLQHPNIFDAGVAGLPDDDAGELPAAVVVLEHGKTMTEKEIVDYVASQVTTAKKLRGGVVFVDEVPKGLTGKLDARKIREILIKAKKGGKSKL
#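 Purified P. pyralis luciferase, 10 nM final, with Km-level 10 uM D-luciferin and 10 uM ATP in 50 mM Tris acetate pH 7.5, 10 mM Mg acetate, 0.01% Tween-20, 0.05% BSA; 6-point qHTS titration about 60 µM downward; luminescence read.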
# An asterisk follows results filed as active; ? = inconclusive; · = no result given; [ ] = remark or other dose. In the library only some 7.3% were active in any assay of this set; here they are far more common. The call rests on the fitted dose curve; in most records, active means well fitted curve in the direction sought with a large enough effect; inconclusive means small, poorly fitted or top-dose-only effect, or another doubt; inactive means no such curve, though single readings can be large; an effect the other way counts as inactive or inconclusive. Potency means the concentration at half of the fitted maximal effect.
SMILES,Luc counter,SMN2 splice up,Rab9 promoter act,ELG1 genotox,NPC1 prom act,FLuc modulator
Cc1cc(Cl)ccc1NC(=O)CN1C(=O)C(=O)c2ccccc21,·,-9.0%,·,·,·,8.2%
Oc1ccc(/C=N/N2CCCCC2)c(O)c1,·,·,-4.6%[1.84 µM],?,?,19µM*
Cc1ccccc1NC(=O)/C(C#N)=C/c1ccc(Cl)cc1Cl,·,2.3%,·,·,·,-13.5%
CCC(CC)c1nnc(NC(=O)c2ccco2)s1,-2.4%,·,3.5%,10.8%,-4.2%,-27.0%
Cc1cccc(OCc2cc(-c3ccccc3)no2)c1C,·,·,?,?,?,12µM*
CCOC(=O)Cn1c(=O)c2c(nc(N3CCOCC3)n2Cc2ccccc2)n(C)c1=O,·,-6.5%,·,·,·,-5.1%
C/C(=N\NC(=O)c1ccc(NS(=O)(=O)c2cccs2)cc1)c1ccc(C(C)(C)C)cc1,-0.7%,?,-7.1%,0.1%,-0.4%,12µM*
O=C1CC(c2ccc(Cl)cc2)Sc2nc(-c3ccc(F)cc3)nn21 (stereo not given),·,5.5%,·,·,·,?
COc1ccc2[nH]cc(/C=C/C(=O)c3ccccc3)c2c1,·,·,1.58µM*,?,3.16µM*,3.38µM*
COc1ccc(OC)c(Nc2ncc3c(n2)CCN(Cc2cc(OC)c(OC)c(OC)c2)C3)c1,·,·,·,·,·,-5.3%
C=CCN=C1NN=C(c2cc(C)n(CC=C)c2C)CS1,?,-54.1%,-12.7%,?,-4.2%,0.338µM*
Cc1nc2sccn2c(=O)c1S(=O)(=O)NCc1ccc(F)cc1,·,·,·,·,·,-1.1%
COc1cccc([C@@H]2Oc3ccc(Br)cc3C(=O)[C@H]2OC(=O)NS(=O)(=O)c2ccc(F)cc2)c1,1.6%,12.1%,·,·,·,·
O=C(Nc1cccc(-c2ccc(N3CCOCC3)nn2)c1)c1ccc([N+](=O)[O-])cc1,·,·,2.51µM*,?,3.55µM*,2.39µM*
COc1cn(-c2ccccc2)nc1C(=O)Nc1ccccc1,·,·,?,16.0%,?,13.5µM*
O=c1oc2ccccc2cc1NCc1ccccc1O,1.1%,5.2%,16.9%,?,1.0%,15.1µM*
Cc1ccc(Cn2c(C(=O)NCc3ccccc3Cl)cc3sccc32)cc1,·,3.0%,·,·,·,-8.8%
O=[N+]([O-])c1ccc(N/N=C/c2c[nH]c3ccccc23)cc1,-2.1%,-9.8%,-2.3%,15.3%,-1.6%,?
O=C(Nc1ccccc1O)c1cc(S(=O)(=O)N2CCCC2)ccc1Cl,·,-31.9%,·,·,·,-7.6%
Cc1cc(C(=O)COc2ncnc3sccc23)c(C)n1C1CC1,-0.4%,7.4%,?,?,?,-13.2%
CCc1ccc(-n2nc(C)c3c(C(=O)Nc4cc(C)c(Cl)cc4OC)cc(C)nc32)cc1,·,·,·,·,·,4.5%
Cc1ccc(-c2noc(-c3ccccc3C(=O)N3CCCC3)n2)cc1,-1.9%,-7.8%,5.5%,?,10.5%,23.9µM*
Cc1ccc(O)c(-n2nc3ccccc3n2)c1,-29.2%,·,3.16µM*,?,3.16µM*,2.69µM*
CCOC(=O)c1oc2ccccc2c1N,2.7%,8.0%,4.8%,6.5%,-22.3%,-8.2%
COc1cccc(CN(C(=O)COc2ccc(Cl)c(C)c2)C2CCS(=O)(=O)C2)c1 (stereo not given),·,-3.0%,·,·,·,1.4%
SMILES,Luc counter,SMN2 splice up,Rab9 promoter act,ELG1 genotox,NPC1 prom act,FLuc modulator
COc1ccc(C(=O)N/N=C/c2ccccn2)cc1OC,·,·,8.9%,-1.1%,-0.8%,-6.4%
Cc1nc(-c2ccc3c(c2)CCC(=O)N3)cs1,·,·,?,?,?,16.9µM*
O=[N+]([O-])c1cccc2ccc(/C=C/c3ccc(F)cc3)nc12,-3.6%,?,1.3%,24.5%,19.7%,8.49µM*
Cc1ccc(C(=O)NCC(=O)OCc2csc(-c3ccccc3)n2)cc1,3.2%,?,-6.6%,?,13.1%,?
C/C(=N\NC(=O)c1ccc2c(c1)OCO2)c1ccc2c(c1)OCO2,-2.8%,15.8µM*,3.55µM*,9.8%,?,13.5µM*
O=C(N/N=C/c1c[nH]c2ccc(Br)cc12)c1ccncc1,-1.3%,7.1%,-0.6%,0.4%,4.4%,3.2%
COc1ccc(OC)c(CNC(=O)CN2N=C(c3ccc(Cl)cc3)CCC2=O)c1,·,·,·,·,·,-0.2%
Cn1c(-c2ccc(CN3CCCCC3)o2)nc2ccccc21,-8.0%,12.6µM*,?,?,?,15.1µM*
CCOc1cc(C2C(C#N)=C(N)Oc3n[nH]c(CC)c32)ccc1OCCN1CCOCC1 (stereo not given),-1.1%,6.2%,7.3%,1.5%,-0.4%,0.2%
Cc1ccc(NC(=O)CCc2nc(-c3ccccc3F)no2)c(C)c1,·,-0.3%,·,·,·,-2.1%
CCOC(=O)c1sc2ccccc2c1S(=O)(=O)N1CCN(c2cccc(C)c2)C(C)C1 (stereo not given),·,·,·,·,·,4.4%
COc1ccc(/C=C2\SC(=O)N(CC(=O)NCCCn3ccnc3)C2=O)cc1,·,·,29.0%,12.8%,26.6%,9.53µM*
CCOc1ccc(CNC(=O)C2Cc3ccccc3N2C(=O)CC)cc1OC (stereo not given),·,·,·,·,·,2.3%
COC(=O)N1CCC2(CCN(Cc3nccs3)CC2)CC1,0.5%,-16.9%,·,·,·,·
CSc1nnc(NC(=O)c2ccc3c(c2)OCO3)s1,·,·,0.112µM*,0.259µM*,0.224µM*,0.477µM*
CCCn1cnc2c(SCC(=O)O)nc(N)nc21,-1.7%[7.66 µM],-14.8%[9.22 µM],·,·,·,·
COc1ccc(-c2cc(COc3ccccc3)on2)cc1,6.2%,?,3.98µM*,?,?,10.7µM*
CCOc1ccc(OCc2cccc(C(=O)N/N=C/c3cccnc3)c2)cc1,-4.7%,0.126µM*,0.1µM*,0.231µM*,0.1µM*,1.51µM*
C(=N\c1nc2ccccc2[nH]1)/c1cccs1,?,0.4%,-0.2%,0.8%,-3.8%,1.07µM*
Cc1cc(C(=O)CSc2nnc3ccccn23)c(C)n1-c1ccccc1,-14.4%,-47.1%,?,?,?,0.19µM*
COc1cc(/C=C2/C(=N)N3C(SC)=NSC3=NC2=O)ccc1OC(=O)c1ccco1,·,·,?,?,?,26.9µM*
O=C(O)/C=C\c1ccc(O)c(O)c1,2.6%[17.1 µM],-2.4%[20.6 µM],·,·,·,·
COC(=O)c1c(C)oc2ccc(N(C(=O)Oc3ccccc3)S(=O)(=O)c3ccc(C(C)(C)C)cc3)cc12,·,-28.9%,·,·,·,2.3%
Cc1ccc2scc(N3CCCCC3C)c(=O)c2c1 (stereo not given),·,·,·,·,·,0.953µM*
CC(C)S(=O)(=O)C1=NSC2=NC(=O)/C(=C\c3ccc(-c4ccccc4)o3)C(=N)N21,2.9%,22.7%,-14.0%,-5.7%,1.1%,?
O=c1c(-c2ccc(O[C@@H]3O[C@H](CO)[C@@H](O)[C@H](O)[C@H]3O)cc2)coc2cc(O)cc(O)c12,0.9%,·,·,·,·,·
Cc1ccc(NC(=O)c2ncn[nH]2)cc1,-0.9%,14.8%,2.2%,8.3%,10.1%,16.9µM*
c1ccn2cc(CSc3nnc4ccccn34)nc2c1,-14.6%,17.1%,1µM*,10.3µM*,3.55µM*,13.5µM*
CCOc1ccc(C(=O)CCCC(=O)c2ccc(OCC)cc2)cc1,·,·,18.6%,?,?,6.75µM*
